A selection: hits, their analogues and other compounds. The true share with any hit is near 3.2%.
GBA activity – Glucocerebrosidase | Lysosomal acid glucosylceramidase (Homo sapiens), P04062 | purified enzyme, resorufin glucoside fluorescence (screen aimed at inhibitors), 20 min | Potency, µM | 1.1% of 48,000 active; in the data active = potency below about 15 µM; inconclusive = mostly about 16 µM to 33 µM;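 note: the screen sought inhibitors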
Target sequence (P04062 whole entry, looked up): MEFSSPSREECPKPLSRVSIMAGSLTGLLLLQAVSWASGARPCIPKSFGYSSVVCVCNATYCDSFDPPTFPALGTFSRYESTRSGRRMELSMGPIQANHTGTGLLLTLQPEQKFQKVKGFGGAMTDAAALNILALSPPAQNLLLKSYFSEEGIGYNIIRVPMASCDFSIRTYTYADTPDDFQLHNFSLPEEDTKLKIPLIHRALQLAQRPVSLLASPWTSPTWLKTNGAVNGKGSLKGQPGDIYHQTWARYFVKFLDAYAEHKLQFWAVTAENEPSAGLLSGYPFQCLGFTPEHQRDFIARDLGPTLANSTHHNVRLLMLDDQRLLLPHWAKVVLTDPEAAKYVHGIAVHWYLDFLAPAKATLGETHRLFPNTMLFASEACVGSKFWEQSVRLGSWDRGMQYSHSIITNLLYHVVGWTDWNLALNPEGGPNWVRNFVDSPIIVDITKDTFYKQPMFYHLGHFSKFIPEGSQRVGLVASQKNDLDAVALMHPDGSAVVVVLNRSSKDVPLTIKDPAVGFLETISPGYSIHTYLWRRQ
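Wild-type enzyme at 0.2 nM final in 50mM citric acid/KH2PO4, 10mM sodium taurocholate, 0.01% tween-20, pH 5.9, with resorufin beta-D-glucopyranoside at 30 uM final. Compounds titrated, 20 min at RT, red fluorescence read; AC50 from titration.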
FLuc inh – qHTS Assay for Inhibitors of Firefly Luciferase; Luciferin 4-monooxygenase (Photinus pyralis), P08659; purified firefly luciferase, luminescence, 8 min; Potency, µM (highest dose often 57.1 µM), for the others: at the highest dose activity change, negative = inhibition, actives largely listed as inhibitors; 2.2% of 72,000 active; AID 411, 2009; active = well fitted inhibition curve with a large enough effect; inconclusive = small, poorly fitted or top-dose-only effect; note: % is set by controls: 0 for no effect and ±100 for the full control effect; nearly all actives have a fitted effect of over 40% in size
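Substrate buffer containing 10 uM ATP (pH 7.2 imidazole, Mg2+, KCl, detergent, BSA) is dispensed, compound pinned in, then luciferase/luciferin detector mix added. After 8 min at ambient temperature, light output is measured.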
Bst PK mod – Pyruvate Kinase. Potency, µM. purified pyruvate kinase, luminescence ATP production; ribose 5-phosphate activator present at AC10. 1.2% of 51,000 active; in the data active = potency below about 11 µM; inconclusive = mostly about 12 µM to 25 µM;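 the screen sought inhibitors and activators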;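 note: scaled between full activation by ribose 5 phosphate and full inhibition by luteolin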
Starred values were filed as active, the others as inactive; i = inactive; ? = inconclusive; . = no result given; [ ] = remark or other dose. Potency is the fitted concentration of half-maximal effect.

SMILES | GBA activity | FLuc inh | Bst PK mod
CCc1nnc(NC(=O)c2ccc(S(=O)(=O)N3CCCCC3C)cc2)s1 (stereo not given) | >77 | 3% | >57
Cc1cc(=O)n2[nH]c(-c3ccc(Cl)cc3)cc2n1 | . | 16µM* | ?
CCOC(=O)N1CC=C2C(C#N)=C(N)C(C#N)(C#N)[C@H](c3ccc(OCC)c(OCC)c3)[C@H]2C1 | >77 | 1% | >57
CCOC(=O)Nc1nc(-c2ccccc2)c(C)s1 | . | 0%[11.4 µM] | .
CN1CCN(c2ccc(C(=O)c3ccc(F)cc3)cc2)CC1 | . | 25µM* | .
O=C(O)CCC/C=C\C[C@H]1[C@@H](/C=C\[C@@H](O)C2Cc3ccccc3C2)[C@H](F)C[C@H]1O | . | 6% | .
CN(C)c1ccc(C(=O)Nc2nc3c(s2)CCCC3)cc1 | . | 5µM* | .
C#C[C@]1(O)CC[C@H]2[C@H]3CCC4=Cc5oncc5C[C@]4(C)[C@@H]3CC[C@]21C | . | -1% | .
C=CCOc1ccc(/C=C/C(C)=N\O)cc1 | . | 16µM* | .
CCCCCCCCCCC/C=C\C(C)(C)/C=C\CCCC(=O)O | . | 2% | .
CC(C)(C)c1csc(NC(=O)c2ccc(Cl)s2)n1 | 15* | 16µM* | i
C#C[C@@]1(O)CC[C@H]2[C@H]3CCC4=Cc5oncc5C[C@]4(C)[C@@H]3CC[C@@]21C | . | -1% | .
CCc1nnc(NC(=O)c2ccc(S(=O)(=O)NCC(C)C)cc2)s1 | 1.8* | 1% | >57
COc1cccc(-c2cncnc2NCc2ccccc2OC)c1 | . | -1%[2.29 µM] | .
C=CCn1cnc2c(c1=O)c1nc3ccccc3nc1n2/N=C/c1ccccn1 | 8.4* | 0% | >57
CCN(CC)c1ccc(NC(=O)c2ccccc2F)cc1 | >77 | 16µM* | i
COc1ccc(-c2noc(-c3ccc(Cl)cc3)n2)cc1 | >77 | ? | 5.4*
c1ccc2c(c1)Cc1cc(CN3CCOCC3)ccc1-2 | . | 13µM* | .
CCCC(=O)Nc1nc2ccc(OCC)cc2s1 | . | 13µM* | .
O=c1c(-c2ccccc2)nc2cnc(N3CCNCC3)nc2n1Cc1cccs1 | . | 1%[11.4 µM] | .
N#C/C=C1/NC(=O)c2ccccc2S1 | >77 | 1% | i
CCCCCCCC/C=C\CCCCCCCC(=O)N[C@@H](CO)Cc1ccc(O)cc1 | . | -4% | .
Cc1onc(-c2ccccc2)c1C(=O)Nc1nc2c(s1)CCCC2 | ? | 0% | >57
CC1=CC(C)(C)N=C(Nc2ccc(C)cc2)S1 | . | 0% | >57
COC(=O)CC[C@@H](C)[C@H]1CC[C@H]2[C@H]3CC[C@H]4C[C@@H]5CC[C@@]4(C)C3(O5)[C@@H](Br)[C@@H](Br)[C@@]12C | . | 2%[11.4 µM] | .
SMILES | GBA activity | FLuc inh | Bst PK mod
COc1ccc2[nH]cc(CCNc3ccnc(-c4ccccc4C(F)(F)F)n3)c2c1 | . | 1%[2.29 µM] | .
C=CCNC(=O)c1ccc(OC)cc1OC | >77 | 0% | >57
COc1ccc2[nH]cc(CCNc3ncncc3-c3ccc4c(c3)OCO4)c2c1 | . | 2%[2.29 µM] | .
COc1ccc(Oc2ncc3nc(-c4ccc(Cl)cc4)c(=O)n(C[C@H]4CCCO4)c3n2)cc1 | . | 2%[11.4 µM] | .
CCCc1cc(C(=O)Nc2cccc(C(C)=O)c2)no1 | . | -14% | .
COc1ccc(-c2nc(-c3cccc(C)c3)no2)cc1OC | . | -12% | >57
COc1ncc2ncc(=O)n(CCC#N)c2n1 | . | 1%[11.4 µM] | .
CCN1CCN(Cc2ccc3c(c2)Cc2ccccc2-3)CC1 | . | -4% | .
COc1ccccc1CCn1c(=O)c(CCc2ccccc2)nc2cncnc21 | . | 2%[11.4 µM] | .
NC(=O)[C@@H]1CCCN1Cc1ccc2c(c1)OCO2 | . | 1%[11.4 µM] | .
CN[C@@H](CC(C)C)C(=O)N[C@@H]1C(=O)N[C@H](CC(N)=O)C(=O)N[C@H]2C(=O)N[C@H]3C(=O)N[C@H](C(=O)N[C@H](C(=O)O)c4cc(O)cc(O)c4-c4cc3ccc4O)[C@H](O)c3ccc(c(Cl)c3)Oc3cc2cc(c3O[C@@H]2O[C@@H](CO)[C@@H](O)[C@@H](O)[C@H]2O[C@H]2C[C@](C)(N)[C@H](O)[C@H](C)O2)Oc2ccc(cc2Cl)[C@@H]1O | . | 1% | .
Cc1nnc(NC(=O)c2ccc(S(=O)(=O)N(C)Cc3ccccc3)cc2)o1 | 14* | 0% | >57
c1c2c(cc3sc(N4CCOCC4)nc13)OCCO2 | >77 | 1.6µM* | 4.4*
COCCOC(=O)/C=C1/NC(=O)CS1 | >77 | 1% | >57
COc1ccc(C(=O)N2CCC[C@@]3(CCN(Cc4cc(C(F)(F)F)cc(C(F)(F)F)c4)C3)C2)cc1 | . | 1%[11.4 µM] | .
CN(C)c1ccc(C2=NOC(CN3C(=O)c4ccccc4S3(=O)=O)C2)cc1 (stereo not given) | >77 | 16µM* | .
Fc1ccc([C@H]2CCNC[C@H]2COc2ccc3c(c2)OCO3)cc1 | . | 5µM* | .
COc1cccc(NC(=O)Nc2cccs2)c1 | >77 | 16µM* | i
O=C(Nc1ccc(CN2CCCCC2)cc1)c1ccc(Br)o1 | >77 | 13µM* | >57
CC(C)(O)c1cc(=O)sc2nc3ccccc3n12 | >77 | 25µM* | i
Brc1ccc2nc(CSc3ncn[nH]3)cn2c1 | >77 | 25µM* | >57
CC[N+](CC)(CCNC(=O)C(=O)NCC[N+](CC)(CC)Cc1ccccc1Cl)Cc1ccccc1Cl | . | 1% | .
O=c1c(-c2ccc(Cl)cc2)nc2cnc(N3CCOCC3)nc2n1Cc1ccc(F)cc1 | . | 0%[11.4 µM] | .
CCOC(=O)CCN1C(=O)[C@H]2[C@@H]3[C@H](O)C=CC(=O)[C@H]3CC[C@H]2C1=O | . | -1%[11.4 µM] | .
COc1cccc(Cn2c(=O)c(C)nc3cnc(OC)nc32)c1 | . | 1%[11.4 µM] | .
SMILES | GBA activity | FLuc inh | Bst PK mod
CO[C@@H]1COC(=O)CC=C[C@@H](C)[C@@H]2C=C[C@H](O)[C@@H](COC(=O)C/C=C\[C@H]1C)O2 | . | 1%[11.4 µM] | .
COc1ccc(OC)c(NC(=O)c2cc3ccccc3o2)c1 | ? | -20% | .
c1ccc(-c2noc(C3CCCCC3)n2)nc1 | >77 | ? | .
COCc1cc(C)nc2sc(C(=O)Nc3nccs3)c(N)c12 | . | -13% | .
COC(=O)c1cccc(NC(=O)NC2CCCN2S(=O)(=O)c2ccc(Cl)cc2)c1 (stereo not given) | >77 | 2% | 9.5*
O=C(COc1ccc2c(c1)OCO2)NC12CC3CC(CC(C3)C1)C2 | . | -2% | >57
Nc1ncnc2c1ncn2[C@@H]1O[C@@H](C(=O)NC2CC2)[C@H](O)[C@@H]1O | . | 3% | .
Cc1cnc(CNc2cc(-c3cccc(NS(C)(=O)=O)c3)ncn2)cn1 | . | 1%[2.29 µM] | .
COC(=O)Cc1c(C)nc2nc(-c3ccc(OC)cc3)[nH]n2c1=O | >77 | 13µM* | .
c1csc(CNc2nc(-c3ccoc3)nc3ccccc23)c1 | . | -2%[2.29 µM] | .
CC(Oc1ccc(Cl)cc1Cl)c1nc(-c2ccccn2)no1 (stereo not given) | . | -7% | .
CSC1=Nc2sc3c(c2C2=NCCN12)CCCC3 | 6.4* | -3% | i
O=C(c1ccccc1)c1ccc(N2CCNCC2)cc1 | >77 | -2% | >57
Cc1cccn2cc(CNc3ccccc3)nc12 | >77 | -18% | >57
Cc1noc(C)c1-c1nccc(NCc2ccccc2)n1 | . | 0%[2.29 µM] | .
COc1ccc(-c2nc3cnc(N(C)C)nc3n(Cc3ccc(F)cc3)c2=O)cc1 | . | 0%[11.4 µM] | .
COc1ccc(N2CC(O)=C(c3nc4ccccc4s3)C2=N)c(OC)c1 | >77 | -3% | >11
O=C(Nc1ccc2c(c1)OCO2)C1CCN(S(=O)(=O)c2cccc3cccnc23)CC1 | >77 | 0% | 6.7*
CN1CCN(c2ncnc3ccc(-c4ccoc4)cc23)CC1 | . | -1%[2.29 µM] | .
Cn1nnc(NC(=O)c2ccccc2F)n1 | . | -12% | .
CNC(=O)C1CC(=O)N(c2ccc(F)c(Cl)c2)C1 (stereo not given) | >77 | 1% | >57
CC(C)NS(=O)(=O)c1ccc(OCC(=O)Nc2ccc3c(c2)OCO3)c(Cl)c1 | >77 | -3% | >57
N[C@H](C(=O)O)[C@H](N)C(=O)O | . | 2%[11.4 µM] | .
O=C(c1ccco1)N1CCN(C(=O)c2cc(-c3ccncc3)nc3ccc(Br)cc23)CC1 | >77 | 2% | 7.6*

Bioassay records deposited in PubChem BioAssay by National Center for Advancing Translational Sciences (NCATS).
